40 compounds from PubChem BioAssay can be followed below.

Values without a mark were called inactive. The rule behind the calls is not given here.

In the experiment the target is Pantothenate synthetase (Mycobacterium tuberculosis (strain ATCC 25618 / H37Rv)) (UniProt P9WIL5). Briefly: Recombinant Mtb pantothenate synthetase (PanC) inhibitors, coupled enzyme, confirmatory (AID 375).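 Note: 0% = full reaction with vehicle and 100% = no enzyme background.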 The conditions noted are these: coupled enzyme assay; at 10 µM, active compounds read high.
Pantothenate synthetase (Mycobacterium tuberculosis (strain ATCC 25618 / H37Rv)), sequence (P9WIL5 whole entry, looked up): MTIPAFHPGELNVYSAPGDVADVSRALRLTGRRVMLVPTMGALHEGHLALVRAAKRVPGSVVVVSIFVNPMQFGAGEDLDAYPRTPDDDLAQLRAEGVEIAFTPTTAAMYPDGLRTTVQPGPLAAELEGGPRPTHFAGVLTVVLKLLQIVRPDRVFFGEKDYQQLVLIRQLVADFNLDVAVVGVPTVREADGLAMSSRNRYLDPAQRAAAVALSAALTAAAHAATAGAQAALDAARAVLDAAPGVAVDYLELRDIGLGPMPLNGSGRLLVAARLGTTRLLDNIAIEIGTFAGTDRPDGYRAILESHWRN
Regarding `CCOC(=O)/C=C1\CC(=O)Nc2nonc2N1`, the inhibition was 4%. For the compound `CCc1nnc(NC(=O)C2CCCN2S(=O)(=O)c2ccc(C)cc2)s1` (stereo not given), the inhibition is 2%. `Nc1nc2ccccc2n1C(=O)CCc1ccccc1`: the inhibition is 0%.

On to `CCOc1ccc(-c2nc(C#N)c(N3CCN(C)CC3)o2)cc1`, for which the inhibition was 2%. Then `COc1ccc(Cl)cc1N1CCN(CCNC(=O)Nc2ccccc2C)CC1`, with 0%. For the compound `O=C(Nc1ccc2c(c1)OCO2)c1nn(-c2ccccc2)c(=O)c2ccccc12`, the inhibition is 3%.

Consider `COc1cc(/C=C/C(=O)CC(=O)/C=C/c2ccc(O)c(OC)c2)ccc1O`, for which the inhibition was 10%. `CCOc1ccccc1C(=O)N1CCN(c2cccc(Cl)c2)CC1`: the inhibition was 0%. With `O=C1CC(c2ccc(F)c(Br)c2)C2=C(CCCC2=O)N1` (stereo not given), the inhibition was 5%. With `CCCC(=O)N1CCN(c2ccc(NC(=O)c3ccc(Br)o3)cc2)CC1`, the inhibition is 3%. Turning to `CCOC(=O)c1cnc2c(OC)cccc2c1N1CCN(c2ccc(OC)cc2)CC1`, the inhibition was 0%. For the compound `COC(=O)c1ccc(NC(=O)C(C)N2C(=O)c3ccccc3C2=O)cc1` (stereo not given), the inhibition was 8%. `COc1ccccc1C(=O)Nc1ccc(N2CCN(S(C)(=O)=O)CC2)cc1`: the inhibition is 0%. Consider `N#Cc1nc(-c2ccc(Cl)cc2)oc1NCCc1ccccn1`, for which the inhibition was 0%. Regarding `CCN(c1ccc2c(c1)OCO2)S(=O)(=O)c1cc(Br)cc2c1N(C(=O)C1CC1)CC2`, the inhibition was 0%. With `CCn1nccc1C(=O)Nc1cc(Cl)ccc1Cl`, the inhibition was 0%. For `O=C(CSc1nnc(-c2ccccc2F)o1)OCc1ccccc1`, the inhibition was 0%. For `Cc1cc(NC(=O)c2ccccc2Oc2ccccc2)no1`, the inhibition is 12%. Turning to `C=CCn1c(SCC(=O)C(C)(C)C)nnc1-c1ccccn1`, the inhibition was 3%. For the compound `O=C(Nc1ccccc1-c1ccccc1)NC1CCN(CC(=O)N2CCOCC2)CC1`, the inhibition is 0%. As to `O=C(Cn1cccc1C(=O)c1ccccc1)NCCN1CCOCC1`, the inhibition was 0%. Turning to `C#CC(CO)N(CCN(Cc1ccccc1)C(C#C)CO)Cc1ccccc1` (stereo not given), the inhibition is 9%. On to `COC(=O)CCC(=O)Nc1cccc(Br)c1`, for which the inhibition was 0%.

For the compound `CCOc1cc(C)c(C(C)C)cc1S(=O)(=O)N1CCN(C)CC1`, the inhibition was 0%. For `O=C(CSc1n[nH]c(-c2cccs2)n1)N1CCN(S(=O)(=O)c2ccccc2)CC1`, the inhibition was 0%. For `CC(=O)SCC(=O)N=c1sc2cc(F)ccc2n1C`, the inhibition was 0%.

With `O=C(CSc1nnnn1Cc1ccccc1)Nc1ccc2c(c1)OCO2`, the inhibition is 1%. Take `CCc1nc(N)nc(N)c1-c1ccc(Cl)cc1`: the inhibition is 0%. For the compound `O=C(Cn1ccc2ccccc2c1=O)NCCC(=O)N1CCN(C(=O)c2ccco2)CC1`, the inhibition is 9%. For `CCCCn1nc(C(=O)N2CCc3ccccc32)c2ccccc2c1=O`, the inhibition is 6%.

Regarding `O=C(COC(=O)C12CC3CC(CC(O)(C3)C1)C2)N1CCN(S(=O)(=O)c2ccc(Cl)cc2)CC1`, the inhibition was 3%. In the case of `COc1cc(-c2nc(-c3cccc(C(F)(F)F)c3)no2)cc(OC)c1OC`, the inhibition is 0%. For `Cc1c[nH]c2cccc(OCC(O)CNC(C)(C)C)c12` (stereo not given), the inhibition was 0%. In the case of `O=C(Cn1nnc(-c2ccncc2)n1)Nc1ccc2c(c1)CCC2`, the inhibition was 0%. `CS(=O)(=O)NCCSCc1c(F)cccc1Cl`: the inhibition was 3%. Take `O=C(Cn1[nH]c(=O)c2ccccc2c1=O)OCC(=O)N1CCCc2ccccc21`: the inhibition was 5%. As to `COc1ccc2c(CC(=O)Nc3nnc(C4CC4)s3)coc2c1`, the inhibition is 0%. Regarding `NC(=O)SCC(=O)Nc1cccc(Cl)c1`, the inhibition was 1%. On to `O=C(O)C1CC=CCC1C(=O)Nc1cccc(C(=O)N2CCCCC2)c1` (stereo not given), for which the inhibition was 0%. With `O=C(CSc1nnc(-c2cccs2)o1)N1CCOCC1`, the inhibition is 0%.

As usually defined, the inhibition is how much of the control response was suppressed.
